Source: PubChem BioAssay
ERK EGF block: qHTS Assay for Inhibitors of the ERK Signaling Pathway using a Homogeneous Screening Assay; Stimulation with EGF; HEK293-V1b, EGF-stimulated phospho-ERK AlphaScreen; Potency, µM (doses to about 11.5 µM), for inactives: top-dose activity change, negative = inhibition, usual class: inhibitors; 130,000 compounds, 0.41% hits; active = well fitted inhibition curve with a large enough effect;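 note: plate controls were stimulated vehicle wells for no effect and unstimulated vehicle basal for full effect; nearly all actives have a fitted effect of over 55% in size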
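Stably V1b-transfected HEK293 cells; 30 min compound, then EGF 25 nM final for 5 min at 37C; 10 min lysis; phospho-ERK by AlphaScreen after 5 hr beads at room temperature.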
An asterisk follows results filed as active; ! = repeats disagree; [ ] = dose if it differs, or a comment. The entries come from a sample that favours hits as a whole. Potency is the fitted concentration of half-maximal effect.

SMILES	ERK EGF block
N[C@@H](Cc1cc(CP(=O)(O)O)cc(-c2ccccc2Cl)c1)C(=O)O	-6.0%
Cc1ccc(Nc2ncnc3ccccc23)cc1	25.1µM*
COc1c(-c2coc3cc4c(cc3c2=O)CC(O)C(C)(C)O4)ccc2c1C=CC(C)(C)O2 (stereo not given)	12.6µM*
COc1ccc(-c2coc3ccc(OC4OC(COC(C)=O)C(OC(C)=O)C(OC(C)=O)C4OC(C)=O)cc3c2=O)cc1 (stereo not given)	-4.7%
CC(=O)Nc1ccc(Nc2ccc3c4c(cc(=O)n3C)-c3ccccc3C(=O)c24)cc1	7.6%
COc1ccccc1-c1cc(=O)c2cccc(OC)c2o1	24.3%
CN1/C(=C/C=C(C#N)C#N)C(C)(C)c2ccccc21	-2.9%
CCN(CC)S(=O)(=O)c1ccc(Cl)c(NC(=O)COC(=O)c2c(C)noc2C)c1	7.5%
CN(C)CCCSc1ccccc1NC(=O)/C=C\c1ccccc1	-4.6%
CCN[C@@H]1C[C@H](C)S(=O)(=O)c2sc(S(N)(=O)=O)cc21	-6.2%[25.7 µM]
O=C(c1ccc(Cl)cc1)C1CCCN(Cc2cnn(-c3ccccc3)c2)C1 (stereo not given)	28.2µM*
N#CCCn1c(=O)c(CCc2ccccc2)nc2cnc(N3CCOCC3)nc21	-20.0%
CCCCCCN(CCCCCC)C(=O)Cc1c(-c2ccc(Cl)cc2)[nH]c2ccc(Cl)cc12	-4.0%
COc1cc2ncnc(NCCc3ccccc3)c2cc1OC	3.55µM*
Cc1ccc(C)c(NC(=O)COC(=O)c2cccc3c2C(=O)c2ccccc2C3=O)c1	-3.0%
COc1ccc(C(=O)N2CCC[C@@]3(CCN(Cc4nccs4)C3)C2)cc1	-8.0%
Cc1ccc(N/C(N)=N/c2nc(C)cc(C)n2)cc1	2.6%
c1ccc(-c2nc(-c3cccc4ccccc34)c(NC3CCCCC3)o2)cc1	-1.3%
CN1/C(=C\C=O)C(C)(C)c2ccccc21	2.9%
COC(=O)C(C(=O)OC)[C@@H]1O[C@@]23COC=C[C@]2(C)[C@H]3c2ccccc21	3.8%
CCNc1ncc2ncc(=O)n(C)c2n1	-0.3%
O=C(O)c1cccc(Nc2ncnc3ccc(Br)cc23)c1	-9.3%[57.5 µM]
COc1ccc2c(c1)[nH]c1c(N3CCSCC3)ncnc12	28.2µM*
CCN(CC)CCCC(C)n1c(-c2ccccc2)nc2c(N3CCOCC3)nc(C)nc21 (stereo not given)	-3.5%
Cc1oc(-c2cccc3ccccc23)nc1CN1CCN(c2ncnc3ccccc23)CC1	31.6µM*
SMILES	ERK EGF block
O=C(CCNC(=O)c1ccccc1Cl)Nc1ccc(Br)c(C(F)(F)F)c1	28.2µM*
Nc1ncn([C@H]2O[C@@H](CO)[C@@H](O)[C@@H]2O)c(=O)n1	-3.7%[25.7 µM]
COc1ccc2nc3cccc(OC)c3nc2c1	7.0%
COc1ccc(C(=O)/C=C/c2ccc(O)cc2)cc1	-2.8%[57.5 µM]
CC(=O)N1CCC2(CCCN(c3cccc(-c4ccccc4)c3)C2)CC1	9.4%
COc1ccccc1/C=C/C(=O)/C=C/c1ccccc1O	35.5µM*
CC(=O)N1CC=CC1(C)C(=O)NCC1CC1 (stereo not given)	-3.1%
COc1cc(/C=C2\C(=O)NN(c3ccccc3)C2=O)ccc1OCC(N)=O	-0.1%
O=c1c2ccccc2oc2cc(O)c(C3COCC(CO)C(O)C(O)C3O)c(O)c12 (stereo not given)	7.9%
CCCn1c(-c2ccc(F)cc2)nc2c(N3CCCN(Cc4ccccc4)CC3)nc(C)nc21	0.4%
C=CC[n+]1ccc(/C=C2\C=Cc3cc(C)ccc3N2CC)c2ccccc21	14.1µM*
COc1ccc(C(=O)/C=C/c2ccccc2)cc1	1.5%
c1ccc(-c2csc3ncnc(NCCCN4CCOCC4)c23)cc1	5.3%
CCOC(=O)C1CCN(C2=C(NS(=O)(=O)c3ccc(Cl)cc3)C(=O)c3ccccc3C2=O)CC1	31.6µM*
COc1cc(OC)c2ccc(=O)oc2c1C(CCN1CCCC(C)C1)c1ccc(N(C)C)cc1 (stereo not given)	-20.4%[57.5 µM]
CC(C)[N+]1(C)[C@@H]2CC[C@H]1CC(OC(=O)[C@@H](CO)c1ccccc1)C2 (stereo not given in full)	-3.6%
O=C(NNC(=S)NC1CCCCC1)c1sc2ccccc2c1Cl	2.3%
COc1cccc(Cn2c(=O)c(CCc3ccccc3)nc3cnc(OC)nc32)c1	16.7%
O=[N+]([O-])c1ccc(CSc2ncnc3c2ncn3[C@@H]2O[C@H](CO)[C@H](O)[C@H]2O)cc1	19.5%
Cc1nn(C)cc1CN1CCCC(C(=O)c2ccc(-c3ccccc3)cc2)C1 (stereo not given)	-11.8%
N#Cc1ccc(CN2CC3(CCN(C(=O)c4ccco4)CC3)C2)cc1	3.0%
COc1cccc2sc(Nc3nc4ccc(NC(C)=O)cc4s3)nc12	1.2%
Cc1ccc(NC(=O)c2ccncc2)cc1S(=O)(=O)N(C)C	13.6%
COC(=O)CC1Oc2cc3oc4c5ccccc5oc(=O)c4c3cc2O1 (stereo not given)	-2.7%
Clc1ccc(-c2ncc3ccccn23)cc1	31.6µM*
SMILES	ERK EGF block
CCOC(=O)c1sc(Nc2nc3c(OC)cccc3s2)cc1C	25.1µM*
O=C(c1cccc(F)c1)N1CCC2(CC1)CN(c1ccccc1)C2	-5.8%
COc1ccc(CNc2ncnc3cc(Cl)ccc23)cc1OC	-4.0%[57.5 µM]
N#Cc1cccc(CS(=O)(=O)c2nnnn2C2CCCCC2)c1	-4.0%
CC(C)(C)NC[C@H](O)COc1cccc2c1C[C@@H](O)[C@@H](O)C2	-14.5%[25.7 µM]
Cc1ccc(Nc2c([N+](=O)[O-])c(=O)oc3ccccc23)cc1	5.4%
NC(N)=[N+]1CCc2ccccc2C1	-10.1%
COc1ccc(C(=O)N2CCC3(CCN(Cc4ccncc4)CC3)CC2)cc1	8.2%
COC(=O)[C@@H]1C[C@H]1[C@@H](N)c1ccccc1	5.5%
CO[C@H]1C=CO[C@@]2(C)Oc3c(C)c(O)c4c(O)c(c(C=NN5CCN(C6CCCC6)CC5)c(O)c4c3C2=O)NC(=O)C(C)=CC=C[C@H](C)[C@H](O)[C@@H](C)[C@@H](O)[C@@H](C)[C@H](OC(C)=O)[C@@H]1C	8.91µM*
CCOC(=O)C1=C2c3cc(OC)c(OC)cc3CC(C)(C)N2C(=O)C1=O	-5.5%
Cc1cc2ccccn2c1C(=O)c1cccc([N+](=O)[O-])c1	6.0%
COc1cc(C(CCN2CCOCC2)c2c(OC)cc(OC)c3c2OC(=O)CC3c2ccc(N(C)C)cc2)cc(OC)c1OC (stereo not given)	-15.1%[57.5 µM]
O=C(Nc1ccccc1Cl)Nc1ccccc1Cl	-9.6%[57.5 µM]
CN1CCN(C(=O)c2nc3ccc(Cl)cc3[nH]2)CC1	-2.3%
CCN(CC)c1ccc(/C=N/N2CCN(Cc3ccc(Cl)cc3)CC2)c(O)c1	14.1µM*
CC1CCN(C2=C(NS(=O)(=O)c3ccccc3)C(=O)c3ccccc3C2=O)CC1	17.8µM*
CC1(C)[C@@H](OC(=O)CCC(=O)O)CC[C@@]2(C)[C@H]1CC[C@@]1(C)[C@H]2C(=O)C=C2[C@H]3C[C@](C)(C(=O)O)CC[C@]3(C)CC[C@@]21C	11.2%[25.7 µM]
CCN1C(=O)/C(=C2\Sc3ccccc3N2CC)OC1=S	13.4%
CCCCCc1cc(=O)oc2c(C(CCN3CCCC(C)C3)c3cc(OC)c(OC)c(OC)c3)c(OC)cc(OC)c12 (stereo not given)	39.8µM*
O=C(O)c1ccc(/C=N/N2CCN(Cc3ccc(Cl)cc3)CC2)cc1	-0.9%
COc1cccc(CS(=O)(=O)c2nnnn2-c2ccc(F)cc2Br)c1	-1.9%
